This is a sample that favours compounds with a hit; in the whole collection about 6.2% have one here.
HCMV inh = qHTS Assay for inhibitors of the human cytomegalovirus (HCMV); HFF cells, HCMV-luciferase reporter, 72 h; hits give low values; activity change, negative = inhibition, % at 57.5 µM; 410,000 tested, 4.5% active; AID 1259415, 2018; in the data active = activity change below about -60%; inconclusive = no clear call, values can overlap the other calls; inactive = above about -39%
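Inhibition of viral replication was scored as loss of reporter luminescence in HFFs infected with HCMV-luciferase (MOI 1 PFU/cell) for 72 h; compounds tested at 2 doses, normalized to buffer and Salinomycin controls.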
FMDV antiviral = High Throughput Screening for Foot and Mouth Disease Virus Antivirals. FMDV antiviral cell-based qHTS. Potency, µM (highest dose often 57.9 µM), usual class: inhibitors. 410,000 tested, 1.2% active. AID 1159524, 2015; calls by dose curve; tested in HEK293T cells; also: read-out not given here; nearly all actives have a fitted effect of over 45% in size
MARV entry inh = qHTS for inhibitors of binding or entry into cells for Marburg Virus | Potency, µM (series often up to 37.8 µM), hits mostly inhibitors | AID 540276, 2011 | Marburg virus pseudotyped entry inhibition, cell reporter | 300,000 tested, 1.8% active; calls by dose curve; tested in HEK293 cells
Lassa entry inh = qHTS for Inhibitors of binding or entry into cells for Lassa Virus. Potency, µM (titrated, usually from 37.9 µM), usual class: inhibitors. Lassa virus pseudotype entry inhibition, cell reporter. 300,000 tested, 1.2% active; calls by dose curve; tested in HEK293 cells; also: nearly all actives have a fitted effect of over 50% in size
Numbers stand for hits; 0 = inactive; ? = inconclusive; - = no result shown.

SMILES	HCMV inh	FMDV antiviral	MARV entry inh	Lassa entry inh
COc1ccc(/C(O)=C2\C(=O)C(=O)N(CCN3CCOCC3)[C@H]2c2ccccn2)cc1	-	-	0	-
CCn1c(C(=O)N2CCC(C(=O)NCCc3ccc(C)cc3)CC2)cc2sccc21	-	?	0	-
CN(C)CC(C)(O)c1ccc2c(c1)CN(C(=O)c1ccc(-n3cccn3)cc1)CCO2 (stereo not given)	-	0	-	-
CCOc1ccc(NC(=S)NCc2ccc3[nH]c(C)cc3c2)cc1	0	0	0	2.9µM
C/C(=N\NC(=S)NCc1ccccc1)c1ccc(C(C)(C)C)cc1	0	0	?	0.46µM
CCCCC1C(=O)N(c2ccccc2)N(c2ccccc2)C1=O	?	0	?	0
COC(=O)[C@]1(C#N)CC(=O)N([C@H](C)[C@@H](O)c2ccccc2)[C@@H]1c1ccccc1	0	-	-	-
CSc1cccc(NC(=O)C(C)C)c1	0	0	0	0
Cc1cc(C)c2c(N)c(C(=O)Nc3ncc(C)s3)sc2n1	-86	5µM	0.5µM	0.2µM
O=C(c1ccccc1-n1cccn1)N1CCOc2c(cc(-c3ncc(C(F)(F)F)cc3Cl)cc2OCC2CCCO2)C1 (stereo not given)	-	0	-	-
CCn1nc(C)c2c(-c3ccccc3)cc(=O)n(C(C)C(=O)NCc3cccc(OC)c3)c21 (stereo not given)	0	0	-	0
CN(Cc1cccc(C(F)(F)F)c1)C(=O)C1CCC(=O)N(CC2CCCCC2)C1 (stereo not given)	0	0	-	-
CCOc1ccc(CNC(=O)c2oc3c(c2C)-c2nn(Cc4cccc(Cl)c4)cc2CC3)cc1	0	0	-	0
COc1ccc(CN(C(=O)c2ccc(OCC(C)C)cc2)C2CCS(=O)(=O)C2)cc1 (stereo not given)	0	0	0	?
Cc1cccc(-c2nc(CCNC(=O)Cc3ccccc3)cs2)c1	?	0	-	0
O=C(C[n+]1ccc(C(=O)NCc2ccccc2)cc1)c1ccc2c(c1)OCCO2	0	0	0	0
CC(CC(=O)Nc1ccc2c(c1)c(=O)n(C)n2Cc1ccc(F)cc1)c1ccccc1 (stereo not given)	0	0	-	-
Cc1ccc(C)c(NC(=S)N2CCN(S(=O)(=O)c3ccccc3)CC2)c1	-71.4	0	0	0
Cc1c(C(=O)OC(C)C)sc(NC(=O)C2c3ccccc3Oc3ccccc32)c1C(=O)OC(C)C	0	0	?	0
O=C(Nc1cccc(C(F)(F)F)c1)c1cc(-c2ccc(Cl)cc2)on1	0	0	0	0
COc1ccccc1CNC(=O)c1ccc2c(=O)n(CC3CCCO3)c(=S)[nH]c2c1 (stereo not given)	?	0	0	0
Cc1cc(C)cc(NC(=O)CSc2nncn3c2cc2occc23)c1	?	0	-	0
N#CC1C=Cc2c(ccc3ccccc23)N1C(=O)c1ccccc1 (stereo not given)	-82.9	?	?	?
CCn1c(C)[n+](Cc2ccccc2)c2ccc(Cl)cc21	-67.3	0	0	-
COc1cccc(CNC(=O)c2c(OC)cc(=O)n3c2CCN(C(=O)c2ccc(Cl)cc2)CC3)c1	-	0	-	-
SMILES	HCMV inh	FMDV antiviral	MARV entry inh	Lassa entry inh
O=C(CCc1ccccc1)NNC(=O)c1ccccn1	-75	0	-	-
CCC1CCCCN1CCCNC(=O)c1ccc2c(c1)N(Cc1cccc(Cl)c1)C(=O)c1ccccc1S2(=O)=O (stereo not given)	-98.0	0	-	?
Cc1nc(SCC(=O)c2c[nH]c3ccccc23)n[nH]1	-69	0	0	?
CC1CCN(CCCCOc2ccc(Br)cc2)CC1	?	0	?	0
CCN(CC)C(=O)c1cccc(NC(=O)c2ccc3c(=O)n4c(nc3c2)CCC4)c1	0	0	0	0
COC(=O)c1ccc(C2NC(=S)N(c3ccccc3)C(C)=C2C(=O)Nc2ccccc2OC)cc1 (stereo not given)	0	0	?	6.5µM
CN(C)S(=O)(=O)c1ccc(/C(O)=C2/C(=O)C(=O)N(Cc3cccnc3)C2c2ccco2)cc1 (stereo not given)	-67.4	0	0	0
COc1cccc(CNCCC2=C3C=CC=CC3N=C2)c1 (stereo not given)	-	-	11µM	-
OC(CN1CCOCC1)CN1CCOCC1	-65	0	0	0
O=C(c1ccc(-n2c(SCc3cccc(F)c3)nc3ccccc3c2=O)cc1)N1CCOCC1	-62.9	?	0	0
C=CCn1c(-c2cccc(OC)c2OC)n[nH]c1=S	-70	?	?	0
Cc1cc(=O)oc(C)c1C(=O)Nc1ccc2nsnc2c1	0	25.1µM	0	0
COc1cc(NC(=O)NCc2ccco2)ccc1-c1ccc(NC(=O)NCc2ccco2)cc1OC	-67	0	?	?
